About 83,000 compounds went through this panel and 20% of them were active in at least one assay; those are over-represented in the sample as a whole.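 Percent growth is the endpoint: 0 to 100 indicates growth inhibition (40 means 60% inhibition), 0 means no net growth, and negative values indicate cell death.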 A number with no mark means an inactive call. Calls of active or inactive are those of the source. How the source made its calls: active means growth percent below 10; inactive means the rest.

The test system of the first experiment is TK-10 renal. Kind of experiment: NCI-60 one-dose screen, 48 h (100 = growth as untreated, 0 = no growth, -100 = all killed). The note with it: 10 µM unless noted.
With `CCC1S/C(=N\N=C(/C)c2cccs2)N(c2ccccc2)C1=O` (stereo unspecified), the growth was 114%.

Consider `COc1ccc2c(c1)/C(=C/c1c(-c3cc(OC)c(OC)c(OC)c3Br)nc3sccn13)C(=O)N2`, for which the growth was 118%.

`N#CC(C#N)=C(C#N)c1c[nH]c2ccccc12`: the growth is 98.9%.

As for `CNC(=O)NN`, the growth is 111%.

Consider `ClC1c2ccccc2CCc2ccccc21`, for which the growth was 101%.

In the case of `COc1ccc(-c2cc3ccc(N(C)C)cc3nc2N)c(F)c1`, the growth is 49.1%.

For `CCOC(=O)C(C)(CSSCC(C)(NC(=O)c1ccc2ccccc2c1)C(=O)OCC)NC(=O)c1ccc2ccccc2c1` (stereo unspecified), the growth was 103%.

In the case of `COc1ccc(-c2cc(-c3nnc(SC/C(=N\O)c4ccccc4)n3-c3ccccc3)c3ccccc3n2)cc1`, the growth was 123%.

For the molecule `CC(=O)Nc1ccc([I+]c2ccc([N+](=O)[O-])cc2)cc1`, the growth was 87.4%.

Turning to `O=[N+]([O-])c1ccc(NS(=O)(=O)c2ccccc2)c2ccccc12`, the growth was 53.1%.

Take `COc1ccc(-c2c(C#N)cnc(N)c2-c2nc3cc(C)c(C)cc3[nH]2)cc1`: the growth is 48.6%.

On to `S=c1n(CNc2ccc(Cl)nn2)nc(-c2cc(Cl)cc(Cl)c2Cl)n1/N=C/c1ccc(Cl)cc1`, for which the growth is 113%.

Regarding `Cc1ccc2c(c1)Nc1ccc(C)cc1C2(C)C`, the growth is 102%.

Regarding `Clc1ccc2c(NCCNc3nc(Cl)nc4ccccc34)ccnc2c1`, the growth was -79.3% (active).

On to `CN1CCN(Cn2nc(-c3cc(Cl)cc(Cl)c3Cl)n(/N=C/c3ccc(Cl)cc3)c2=S)CC1`, for which the growth is 94.6%.

For the molecule `C=C1C(=O)O[C@H]2[C@H]1CC/C(COC(=O)c1ccc(Cl)nc1)=C\CC[C@@]1(C)O[C@@H]21`, the growth is -8.78% (active).

As for `COc1ccc(/C=N/C2=NNC(C)(c3ccccc3O)N2C(Cc2c[nH]c3ccccc23)C(=O)O)cc1` (stereo unspecified), the growth is 70.4%.

With `COc1ccc(/C=C/C(=O)/C=C(/C=C/c2ccc(OC)c(OC)c2OC)OB(F)F)c(OC)c1OC`, the growth is 35.6%.

Take `Cc1cc(N2CCOCC2)nc(N(CCNc2ccnc3cc(Cl)ccc23)Cc2ccco2)n1`: the growth was 10.9%.

For the molecule `NN=C(c1ccc(Cl)cc1)c1ccc(Cl)cc1`, the growth is 110%.

Consider `Cc1cc2c(cc1C)N(C(=O)CCl)CCN2C(=O)CCl`, for which the growth was -96.9% (active).

For the molecule `COc1cccc(/C=N/C(=S)NC2(C)C3CCC(C3)C2(C)C)c1O` (stereo unspecified), the growth was 85.9%.

Turning to `CC(=O)c1cc2c(N)c(C(=O)Nc3cccc(Cl)c3)sc2nc1C`, the growth is 90.4%.

As to `CCOC(=O)c1cnc2c(OC)ccc(OC)c2c1Cl`, the growth was 106%.

`CCOc1cccc(Nc2nc(N)nc3[nH]c4ccc(O)cc4c23)c1`: the growth was 27.2%.

In the case of `CC(C)CCC[C@@H](C)[C@H]1CC[C@H]2[C@@H]3CC=C4N(c5ccccc5)C(=O)CC[C@]4(C)[C@H]3CC[C@]12C`, the growth is 97.4%.

Turning to `C=C(C)[C@@H]1C/C=C(\COC(=O)[C@H](OC(C)=O)C(NC(=O)c2ccccc2)c2ccccc2)CC[C@H]2O[C@]2(C)CC/C=C(\C)CC1` (stereo partly specified), the growth is 85.8% [5 µM].

As for `C/C(=N/NC(=O)Cn1c2ccccc2c2ccncc21)c1cccs1`, the growth was 127%.

As to `CC(=S)Nc1ccccc1`, the growth is 109%.

`Nc1ccc(S(=O)(=O)Nc2cc(I)cc(I)c2)cc1`: the growth is 107%.

For the molecule `Cc1cn([C@]2(CF)O[C@H](CO)C2C)c(=O)[nH]c1=O` (stereo partly specified), the growth is 109%.

With `COc1cc(NC(C)CCCN2C(=O)c3ccccc3C2=O)c2nccc(C)c2c1OC` (stereo unspecified), the growth is 122%.

Regarding `O=C(O)c1ccccc1C(=O)c1ccc(I)cc1`, the growth was 95.6%.

Regarding `CC(C(=O)O)N1C(N)=NNC1c1ccccc1O` (stereo unspecified), the growth was 148%.

In the case of `COc1ccc(C2=NN(C(=O)COc3ccc(Cl)cc3)C(O)(c3cc(F)c(Cl)cc3Cl)C2)cc1OC` (stereo unspecified), the growth was 16%.

Consider `CCCCNC(=O)Oc1ccc(/C(=C(/CC)Cc2ccccc2)c2ccc(OCCCN(C)C)cc2)cc1`, for which the growth was 91.9%.

In the case of `COc1ccc(C(=O)Cn2cnc3c(Nc4cc(C(=O)Nc5ccc(N6CCN(CCO)CC6)cc5)ccc4C)ncnc32)cc1`, the growth is 102%.

As to `COc1cc(NC(=O)c2cc(OC)c3ccn(C)c3c2)cc2c1C[C@]1(C)CC[C@@H](O)C(C)(C)[C@H]1O2`, the growth was 90%.

A further experiment has as its system ACHN renal. The description is as above. The note with it: 10 µM unless noted.
As to `CCC1S/C(=N\N=C(/C)c2cccs2)N(c2ccccc2)C1=O` (stereo unspecified), the growth is 113%.

For `COc1ccc2c(c1)/C(=C/c1c(-c3cc(OC)c(OC)c(OC)c3Br)nc3sccn13)C(=O)N2`, the growth was 86.5%.

Consider `N#CC(C#N)=C(C#N)c1c[nH]c2ccccc12`, for which the growth was 73.4%.

For the molecule `CNC(=O)NN`, the growth was 88.9%.

On to `ClC1c2ccccc2CCc2ccccc21`, for which the growth was 95.8%.

For `COc1ccc(-c2cc3ccc(N(C)C)cc3nc2N)c(F)c1`, the growth was 56.8%.

As to `CCOC(=O)C(C)(CSSCC(C)(NC(=O)c1ccc2ccccc2c1)C(=O)OCC)NC(=O)c1ccc2ccccc2c1` (stereo unspecified), the growth is 102%.

Consider `COc1ccc(-c2cc(-c3nnc(SC/C(=N\O)c4ccccc4)n3-c3ccccc3)c3ccccc3n2)cc1`, for which the growth was 106%.

`CC(=O)Nc1ccc([I+]c2ccc([N+](=O)[O-])cc2)cc1`: the growth is 89.7%.

Turning to `O=[N+]([O-])c1ccc(NS(=O)(=O)c2ccccc2)c2ccccc12`, the growth was 63.6%.

In the case of `COc1ccc(-c2c(C#N)cnc(N)c2-c2nc3cc(C)c(C)cc3[nH]2)cc1`, the growth was 53.2%.

As for `S=c1n(CNc2ccc(Cl)nn2)nc(-c2cc(Cl)cc(Cl)c2Cl)n1/N=C/c1ccc(Cl)cc1`, the growth is 107%.

Consider `Cc1ccc2c(c1)Nc1ccc(C)cc1C2(C)C`, for which the growth is 112%.

Take `Clc1ccc2c(NCCNc3nc(Cl)nc4ccccc34)ccnc2c1`: the growth is -97.7% (active).

For the molecule `CN1CCN(Cn2nc(-c3cc(Cl)cc(Cl)c3Cl)n(/N=C/c3ccc(Cl)cc3)c2=S)CC1`, the growth is 100%.

For the molecule `C=C1C(=O)O[C@H]2[C@H]1CC/C(COC(=O)c1ccc(Cl)nc1)=C\CC[C@@]1(C)O[C@@H]21`, the growth is -20.6% (active).

As for `COc1ccc(/C=N/C2=NNC(C)(c3ccccc3O)N2C(Cc2c[nH]c3ccccc23)C(=O)O)cc1` (stereo unspecified), the growth is 46.5%.

In the case of `COc1ccc(/C=C/C(=O)/C=C(/C=C/c2ccc(OC)c(OC)c2OC)OB(F)F)c(OC)c1OC`, the growth was -16.4% (active).

With `Cc1cc(N2CCOCC2)nc(N(CCNc2ccnc3cc(Cl)ccc23)Cc2ccco2)n1`, the growth was 27%.

With `NN=C(c1ccc(Cl)cc1)c1ccc(Cl)cc1`, the growth is 101%.

For the molecule `Cc1cc2c(cc1C)N(C(=O)CCl)CCN2C(=O)CCl`, the growth was -81.6% (active).

In the case of `COc1cccc(/C=N/C(=S)NC2(C)C3CCC(C3)C2(C)C)c1O` (stereo unspecified), the growth was 69.9%.

In the case of `CC(=O)c1cc2c(N)c(C(=O)Nc3cccc(Cl)c3)sc2nc1C`, the growth is 93%.

Consider `CCOC(=O)c1cnc2c(OC)ccc(OC)c2c1Cl`, for which the growth was 100%.

In the case of `CCOc1cccc(Nc2nc(N)nc3[nH]c4ccc(O)cc4c23)c1`, the growth was 40.8%.

Take `CC(C)CCC[C@@H](C)[C@H]1CC[C@H]2[C@@H]3CC=C4N(c5ccccc5)C(=O)CC[C@]4(C)[C@H]3CC[C@]12C`: the growth is 105%.

In the case of `C=C(C)[C@@H]1C/C=C(\COC(=O)[C@H](OC(C)=O)C(NC(=O)c2ccccc2)c2ccccc2)CC[C@H]2O[C@]2(C)CC/C=C(\C)CC1` (stereo partly specified), the growth was 86.8% [5 µM].

Take `C/C(=N/NC(=O)Cn1c2ccccc2c2ccncc21)c1cccs1`: the growth is 103%.

For the molecule `CC(=S)Nc1ccccc1`, the growth is 97.4%.

Take `Nc1ccc(S(=O)(=O)Nc2cc(I)cc(I)c2)cc1`: the growth is 120%.

As to `Cc1cn([C@]2(CF)O[C@H](CO)C2C)c(=O)[nH]c1=O` (stereo partly specified), the growth was 112%.

In the case of `COc1cc(NC(C)CCCN2C(=O)c3ccccc3C2=O)c2nccc(C)c2c1OC` (stereo unspecified), the growth is 110%.

Consider `O=C(O)c1ccccc1C(=O)c1ccc(I)cc1`, for which the growth was 104%.

In the case of `CC(C(=O)O)N1C(N)=NNC1c1ccccc1O` (stereo unspecified), the growth is 87.3%.

Regarding `COc1ccc(C2=NN(C(=O)COc3ccc(Cl)cc3)C(O)(c3cc(F)c(Cl)cc3Cl)C2)cc1OC` (stereo unspecified), the growth was 5.24% (active).

Turning to `CCCCNC(=O)Oc1ccc(/C(=C(/CC)Cc2ccccc2)c2ccc(OCCCN(C)C)cc2)cc1`, the growth is 92.5%.

Regarding `COc1ccc(C(=O)Cn2cnc3c(Nc4cc(C(=O)Nc5ccc(N6CCN(CCO)CC6)cc5)ccc4C)ncnc32)cc1`, the growth is 103%.

For the molecule `COc1cc(NC(=O)c2cc(OC)c3ccn(C)c3c2)cc2c1C[C@]1(C)CC[C@@H](O)C(C)(C)[C@H]1O2`, the growth is 36.6%.

The record behind these values is PubChem BioAssay (NCI).
